Measurements taken from PubChem BioAssay (NCI).
Compounds without any hit were thinned out: in the full panel of roughly 83,000, 20% have a hit.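 Single-dose data. Exposure time 48 hours. Values below 10 considered active.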 Values without a mark were called inactive. Activity calls are given as the source filed them.

These compounds were tested on CAKI-1 renal (assay: NCI-60 one-dose screen, 48 h (100 = growth as untreated, 0 = no growth, -100 = all killed)). Conditions: 10 µM.
Description: Growth inhibition of the CAKI-1 human tumor cell line is measured as a screen for anti-cancer activity. Cells are grown in 96 well plates and exposed to the test compound for 48 hours. Compounds are tested at a single concentration, which is 10^-5 M for most compounds. The reported endpoint is percent growth (GI% or GIPRCNT), where numbers from 0 - 100% represent growth inhibition, and numbers from -100% - 0 represent cell death. For example, a value of 40 represents 60% growth inhibition. A value of 0 means no net growth occurred over the course of the experiment. A value of -40 indicates 40% of cells at the beginning of the experiment died by the end of the experiment. A value of -100 means all cells are dead at the end of the experiment.
NCI-60 Human Tumor Cell Lines Screen was performed using the standard one-dose NCI protocol, which is described in more detail at https://dtp.cancer.gov/discovery_development/nci-60/default.htm.
Compounds with GIPRCNT values below 10 were considered active. Activity score was based on GIPRCNT using the following formula: […]
Score is 0 for GIPRCNT values of 100 or above, 50 for GIPRCNT values of 0, and 100 for GIPRCNT values of -100.

SMILES | growth
CS(=O)c1nccc(-c2c(-c3ccc(F)c(OCCc4ccccc4)c3)nc3sccn23)n1 (stereo not given) | 84.8%
Clc1ccc(-c2nc3ccc(/C(=N\N=C\c4ccccc4)c4ccccc4)cc3[nH]2)cc1 | 77.2%
O=C(Nc1cccc(-c2nc(-c3ccc(NC(=O)c4cccs4)cc3Cl)no2)c1)Nc1ccc(NC(=O)C2CC2)c(C(F)(F)F)c1 | -67.7% (active)
Cn1cc(-c2nn3cc(-c4cccnc4)nc3s2)c2ccccc21 | 43.5%
COc1cc2cc(Oc3ccc(NC(=O)c4cccc(C(F)(F)F)c4)cc3)c(C)nc2cc1OCCN(C)C | 75.2%
O=C(N/N=C\c1ccc(Cl)cc1)c1ccc2nc(-c3ccc(Br)cc3)[nH]c2c1 | -17.8% (active)
COc1ccc(S(=O)(=O)NCCCNc2nccc(-n3cnc4ccccc43)n2)cc1 | 68.8%
Cc1ccc(NC(=O)c2ccc(CN3CCN(C)CC3)c(C(F)(F)F)c2)cc1Oc1ccc(-c2[nH]nc3ncnc(N)c23)cc1 | 92.1%
O=C(NNc1nc2cc(F)c(F)cc2n2cccc12)c1ncccn1 | 18.2%
CCOC(=O)c1c(NCC(=O)Nc2cccc(Cl)c2)sc2c1CCCC2 | 68.4%
CS(=O)(=O)c1ccc(-c2nn(-c3ccccc3)cc2/C=C/C(=O)c2ccc(Br)cc2)cc1 | 84.6%
CC(C)N=C(N/C(N)=N/c1nc2ccccc2s1)NC(C)C | 45.2%
Cc1cccc(NC(c2cc3cccc4ccc5cccc2c5c43)c2nnnn2C(C)(C)C)c1C (stereo not given) | 66.3%
C#C[C@]1(O)CC[C@H]2[C@@H]3CC=C4c5sc(Nc6cccc(Cl)n6)nc5CC[C@]4(C)[C@H]3CC[C@@]21C | -40.6% (active)
CC1OC(O[C@@H]2[C@H](O)C(CO)OC(O[C@H]3COC(O[C@H]4CC[C@]5(C)[C@H]6CC[C@]78OC[C@@]9(CC[C@](C)(C=O)C[C@H]97)C(=O)C[C@@]8(C)[C@]6(C)CC[C@H]5C4(C)C)[C@@H](O)[C@@H]3O)[C@H]2OC2OC[C@@H](O)[C@@H](O)[C@@H]2O)[C@@H](O)[C@@H](O)[C@H]1O (stereo not given in full) | 84.8%
CNC(=O)c1cc(Oc2ccc3nc(NC(=O)c4ccc(CN5CCN(C)CC5)c(C(F)(F)F)c4)sc3c2)ccn1 | 53.3%
CN1CCN(Cc2ccc(NC(=O)c3cncc(C#Cc4cnc5ccc(O[C@H]6CCOC6)nn45)c3)cc2C(F)(F)F)CC1 | -96.2% (active)
Cc1cc(=O)n2nc(-c3cn(C)c4ccc(Cl)cc34)sc2n1 | 79%
Cn1ccnc1C(=O)/C=C/c1ccc(C(=O)Nc2ccc(NC(=O)CCNC(=O)c3csc(Br)n3)cc2)cc1 | 29.3%
Cc1ccc(Cc2cnc(NC(=O)/C(C#N)=C/c3ccc(-c4ccc(Cl)cc4)o3)s2)cc1 | 83.8%

SMILES | growth
CCOC(=O)c1c(Nc2ccccc2)nn2c(-c3ccc(Br)cc3)ccnc12 | 57.6%
C=CCn1c(SCC(=O)Nc2cccc(C(=O)/C=C/c3ccccc3)c2)nc2ccccc2c1=O | 80.1%
CS(=O)(=O)c1nccc(-c2c(-c3ccc(F)c(OCCc4ccccc4)c3)nc3sccn23)n1 | 84%
O=S(=O)(NCCCNc1nccc(-n2cnc3ccccc32)n1)c1ccc(F)cc1 | 71%
CN(c1ccc(Cl)cc1)S(=O)(=O)c1ccc(-c2cnc(C3CC3)o2)cc1 | 5.6% (active)
CC1(C)CC[C@]2(C(=O)O)CC[C@]3(C)C(=CCC4[C@@]5(C)C[C@@H](O)[C@@H]6OC(c7ccccc7O)OC[C@@]6(C)C5CC[C@]43C)C2C1 (stereo not given in full) | 73.5%
COc1ccccc1/C=C/C(=O)c1nnn(-c2ccc(C(=O)O)cc2)c1C | 96%
N#C/C(=C\c1ccc(N2CCCCC2)cc1)C(=O)Nc1sc2c(c1C#N)CCC2 | 84.8%
C=C1C(=O)O[C@@H]2/C=C(/C)C3=CC(=O)[C@@](C)(C[C@H](OC(=O)/C(C)=C\C)[C@@H]12)O3 | 6.13% (active)
CNC(=O)c1cc(Oc2ccc3nc(NC(=O)c4ccc(CN5CCCN(C)CC5)c(C(F)(F)F)c4)sc3c2)ccn1 | 14.6%
NS(=O)(=O)c1ccc(-n2cc(CC=O)nn2)cc1 | 92.2%
CCN1CCN(c2cc(C(=O)Nc3nc4ccc(Oc5ccnc(C(=O)NC)c5)cc4s3)cc(C(F)(F)F)c2)CC1 | 84.5%
O=C1[C@H]2Cc3c([nH]c4ccccc34)[C@@H](c3ccc(Cl)cc3)N2C(=O)CN1C1CCN(Cc2c(Cl)cccc2Cl)CC1 | 54.6%
O=C(NNc1nc2cc(F)c(F)cc2n2cccc12)c1cccnn1 | 11.8%
CCOC(=O)C1=C(C)Nc2nc3ccccc3n2C1c1ccccc1 (stereo not given) | 90.6%
N#Cc1c(-c2cccs2)cc(-c2cnccn2)nc1SCC(=O)NNC(=S)Nc1ccc(F)cc1 | 99.1%
N#C/C(=C\c1ccc2ccccc2c1)C(=O)Nc1sc2c(c1C#N)CCC2 | 88.2%
Nc1cc(F)ccc1NC(=O)c1ccc(NC(=O)C/C=C/c2cccnc2)cn1 | 33.9%
CCC(=O)Nc1cc(Nc2cc(NC3CC3)n3ncc(C#N)c3n2)ccc1C | 14.7%
CN1C(=O)/C(=C/C=C/c2ccco2)SC1=S | 95.2%
